# Experimental data from PubChem BioAssay (EPA / NIEHS).
# Records with an inconclusive call do not appear. The source holds several records for some structures; these can differ, active in one and inactive in another. Active and inactive are the calls of the source. Rule for the calls: active = hit-call score of the fitted dose curve at least 0.9, where 1 is the maximum; inconclusive = response in the unintended direction; inactive = score below 0.9.
# How the values were obtained:
# [1] = TOX21_p53_BLA_p2_viability: Viability Assessment in the Tox21 HCT-116 p53 Agonism Beta-lactamase Assay, Phase 2 (AID 2283591);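 note: compound exposure lasted 16 h at 37 °C; actives lower the ATP signal meaning cytotoxicity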
# In short: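 HCT-116 p53-bla cells (4000/well) rested 5 h at 37C, then received compounds in DMSO (217-fold dilution) for 16 h at 37C, 5% CO2. After the CCF4 read, CellTiter-Glo was added; ATP luminescence was read after 30 min at room temperature.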
# [2] = molecular target: Cellular tumor antigen p53 (Homo sapiens) (UniProt P04637); experiment: TOX21_p53_BLA_p2_ratio: Tox21 HCT-116 p53 Agonism Beta-lactamase Assay, Ratio, Phase 2 (AID 2283592)
# Cellular tumor antigen p53 (Homo sapiens), sequence (P04637 whole entry, looked up): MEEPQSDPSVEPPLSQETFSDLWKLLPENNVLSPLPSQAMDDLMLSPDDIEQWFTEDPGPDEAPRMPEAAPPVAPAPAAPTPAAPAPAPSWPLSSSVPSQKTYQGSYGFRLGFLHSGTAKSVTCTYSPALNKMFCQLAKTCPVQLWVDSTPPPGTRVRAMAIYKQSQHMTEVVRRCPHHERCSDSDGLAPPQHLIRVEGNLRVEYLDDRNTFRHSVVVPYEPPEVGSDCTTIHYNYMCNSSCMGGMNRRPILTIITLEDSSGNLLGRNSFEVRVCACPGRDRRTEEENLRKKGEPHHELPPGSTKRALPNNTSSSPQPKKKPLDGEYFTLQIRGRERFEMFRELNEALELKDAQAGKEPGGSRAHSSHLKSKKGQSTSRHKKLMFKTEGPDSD
# In short: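 Gain-of-signal p53 agonism was scored from the beta-lactamase FRET ratio (460/530 nm, 405 nm excitation) in HCT116 cells treated 16 h at 37C, 5% CO2, with DMSO serving as negative control and baseline.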
# [3] = TOX21_p53_BLA_p3_viability: Viability Assessment in the Tox21 HCT-116 p53 Agonism Beta-lactamase Assay, Phase 3 (AID 2283593);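 note: cells exposed to compound for 16 h before reading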
# In short: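 HCT-116 cells (4000/well) rested 5 h at 37C, then got DMSO compounds by pin tool (217-fold dilution) for 16 h at 37C, 5% CO2. After the bla read, CellTiter-Glo was added and luminescence read at 30 min, room temperature.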
# [4] = molecular target: Cellular tumor antigen p53 (Homo sapiens) (UniProt P04637); experiment: TOX21_p53_BLA_p3_ratio: Tox21 HCT-116 p53 Agonism Beta-lactamase Assay, Ratio, Phase 3 (AID 2283596)
# In short: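 HCT116 p53-bla cells (4000/well) given compound in DMSO (217-fold dilution) after 5 h, incubated 16 h at 37C. CCF4-AM substrate 2 h at room temperature; 460/530 nm emission ratio, gain fitted against DMSO.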
# [5] = TOX21_p53_BLA_p4_viability: Viability Assessment in the Tox21 HCT-116 p53 Agonism Beta-lactamase Assay, Phase 4 (AID 2283597);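 note: hits lower the luminescence signal meaning cytotoxicity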
# In short: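 Following a 16 h exposure at 37C, the treated HCT116 wells were first read for the FRET ratio. They were then lysed with CellTiter-Glo, and ATP luminescence was recorded after 30 min at room temperature.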
# [6] = molecular target: Cellular tumor antigen p53 (Homo sapiens) (UniProt P04637); experiment: TOX21_p53_BLA_p5_ratio: Tox21 HCT-116 p53 Agonism Beta-lactamase Assay, Ratio, Phase 5 (AID 2283599)
# In short: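 HCT-116 cells carrying a p53-inducible beta-lactamase reporter were seeded at 4000 cells/well and dosed after 5 h with compound in DMSO (217-fold dilution). After 16 h at 37C, CCF4-AM substrate was added for 2 h, and the 460/530 nm emission ratio was scored as gain-of-signal versus DMSO.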
# [7] = TOX21_p53_BLA_p5_viability: Viability Assessment in the Tox21 HCT-116 p53 Agonism Beta-lactamase Assay, Phase 5 (AID 2283600)
# In short: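 After the 460/530 nm beta-lactamase measurement, the wells received an ATP-detection luciferase reagent; signal was read 30 min later at RT. Compound treatment lasted 16 h on cells pre-incubated 5 h post-seeding.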
# [8] = molecular target: Cellular tumor antigen p53 (Homo sapiens) (UniProt P04637); experiment: TOX21_p53_BLA_p4_ratio: Tox21 HCT-116 p53 Agonism Beta-lactamase Assay, Ratio, Phase 4 (AID 2283601)
# In short: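 HCT116 cells carrying an inducible beta-lactamase reporter were plated at 4000 cells/well, rested 5 h, then exposed to compounds in DMSO (217-fold dilution) for 16 h at 37C. CCF4-AM substrate was loaded 2 h at room temperature; 460/530 nm emission ratio scored gain-of-signal versus DMSO.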
compound,measurement,setting,value
Oc1ccc2[nH]cc(CCCCN3CC=C(c4ccccc4)CC3)c2c1,outcome,[1],inactive
same,outcome,[2],inactive
same,outcome,[3],inactive
same,outcome,[4],inactive
same,outcome,[5],inactive
same,outcome,[6],inactive
same,outcome,[7],inactive
same,outcome,[8],inactive
Cc1cc(C(C)(C)c2cc(C)c(O)c(C)c2)cc(C)c1O,AC50,[1],44.8 µM (active)
same,AC50,[2],20.7 µM (active)
same,outcome,[3],inactive
same,AC50,[4],18.8 µM (active)
same,AC50,[5],57.2 µM (active)
same,AC50,[6],58.5 µM (active)
same,AC50,[7],83.3 µM (active)
same,AC50,[8],74.3 µM (active)
CC(=O)O[C@H]1C[C@H](O[C@H]2[C@@H](O)C[C@H](O[C@H]3[C@@H](O)C[C@H](O[C@H]4CC[C@@]5(C)[C@H](CC[C@@H]6[C@@H]5C[C@@H](O)[C@]5(C)[C@@H](C7=CC(=O)OC7)CC[C@]65O)C4)O[C@@H]3C)O[C@@H]2C)O[C@H](C)[C@H]1O[C@@H]1O[C@H](CO)[C@@H](O)[C@H](O)[C@H]1O,AC50,[1],0.109 µM (active)
same,outcome,[2],inactive
same,AC50,[3],0.0857 µM (active)
same,outcome,[4],inactive
same,AC50,[5],0.121 µM (active)
same,outcome,[6],inactive
Oc1cc(Cl)c(Cl)c(Cl)c1,AC50,[1],44.1 µM (active)
same,AC50,[2],10.2 µM (active)
same,outcome,[3],inactive
same,AC50,[4],17.3 µM (active)
same,AC50,[5],69.4 µM (active)
same,AC50,[6],13.2 µM (active)
same,outcome,[7],inactive
same,AC50,[8],37.5 µM (active)
CCOC(=S)S,outcome,[1],inactive
same,outcome,[2],inactive
same,outcome,[3],inactive
same,AC50,[4],86.6 µM (active)
same,outcome,[4],inactive
same,outcome,[5],inactive
same,outcome,[6],inactive
same,outcome,[7],inactive
same,outcome,[8],inactive
C[C@H]1CC[C@]2(NC1)O[C@H]1C[C@H]3[C@@H]4CC[C@H]5C[C@@H](O[C@@H]6O[C@H](CO)[C@H](O[C@@H]7O[C@H](CO)[C@@H](O)[C@H](O[C@@H]8OC[C@@H](O)[C@H](O)[C@H]8O)[C@H]7O[C@@H]7O[C@H](CO)[C@@H](O)[C@H](O)[C@H]7O)[C@H](O)[C@H]6O)CC[C@]5(C)[C@H]4CC[C@]3(C)[C@H]1[C@@H]2C,AC50,[1],4.84 µM (active)
same,AC50,[2],31.4 µM (active)
same,AC50,[3],5.23 µM (active)
same,AC50,[4],29.4 µM (active)
same,AC50,[5],4.05 µM (active)
same,AC50,[6],30.3 µM (active)
same,AC50,[7],6.08 µM (active)
same,AC50,[8],24 µM (active)
[H+].[H+].[Hg+2].[O-]B([O-])[O-].[c-]1ccccc1,AC50,[1],7.89 µM (active)
same,AC50,[2],1.73 µM (active)
same,AC50,[3],0.975 µM (active)
same,AC50,[4],1.17 µM (active)
same,AC50,[5],8.43 µM (active)
same,AC50,[6],5.39 µM (active)
same,AC50,[7],4.94 µM (active)
same,AC50,[8],18.3 µM (active)
CCNc1nc(NC(C)C)nc(OC)n1,outcome,[1],inactive
same,outcome,[2],inactive
same,outcome,[3],inactive
same,outcome,[4],inactive
same,outcome,[5],inactive
same,outcome,[6],inactive
same,outcome,[7],inactive
CC(C)N(C(=O)SCC(Cl)=CCl)C(C)C,outcome,[1],inactive
same,outcome,[2],inactive
same,outcome,[3],inactive
same,outcome,[4],inactive
same,outcome,[5],inactive
same,outcome,[6],inactive
same,outcome,[7],inactive
C#CCN1CC(=O)N(COC(=O)C2C(C=C(C)C)C2(C)C)C1=O (stereo unspecified),outcome,[1],inactive
same,outcome,[2],inactive
same,outcome,[3],inactive
same,outcome,[4],inactive
Oc1c(Br)c(Br)c(Br)c(Br)c1Br,outcome,[1],inactive
same,AC50,[2],1.56 µM (active)
same,outcome,[3],inactive
same,AC50,[4],0.886 µM (active)
same,outcome,[5],inactive
same,outcome,[6],inactive
same,outcome,[7],inactive
CC(C)CON=O,outcome,[1],inactive
same,outcome,[2],inactive
same,outcome,[3],inactive
same,outcome,[4],inactive
same,outcome,[5],inactive
same,outcome,[6],inactive
same,outcome,[7],inactive
same,outcome,[8],inactive
Clc1ccc(CO/N=C(\Cn2ccnc2)c2ccc(Cl)cc2Cl)c(Cl)c1,AC50,[1],23 µM (active)
same,AC50,[2],38.7 µM (active)
same,outcome,[3],inactive
same,AC50,[4],42.8 µM (active)
same,AC50,[5],33.4 µM (active)
same,AC50,[6],36.3 µM (active)
same,outcome,[7],inactive
same,AC50,[8],33 µM (active)
